Measured values from article PMC13494018.
A number with no mark means an inactive call. How the calls were made is not given here.

Target: CD276, Q5ZPR3
Sequence (Q5ZPR3 whole entry): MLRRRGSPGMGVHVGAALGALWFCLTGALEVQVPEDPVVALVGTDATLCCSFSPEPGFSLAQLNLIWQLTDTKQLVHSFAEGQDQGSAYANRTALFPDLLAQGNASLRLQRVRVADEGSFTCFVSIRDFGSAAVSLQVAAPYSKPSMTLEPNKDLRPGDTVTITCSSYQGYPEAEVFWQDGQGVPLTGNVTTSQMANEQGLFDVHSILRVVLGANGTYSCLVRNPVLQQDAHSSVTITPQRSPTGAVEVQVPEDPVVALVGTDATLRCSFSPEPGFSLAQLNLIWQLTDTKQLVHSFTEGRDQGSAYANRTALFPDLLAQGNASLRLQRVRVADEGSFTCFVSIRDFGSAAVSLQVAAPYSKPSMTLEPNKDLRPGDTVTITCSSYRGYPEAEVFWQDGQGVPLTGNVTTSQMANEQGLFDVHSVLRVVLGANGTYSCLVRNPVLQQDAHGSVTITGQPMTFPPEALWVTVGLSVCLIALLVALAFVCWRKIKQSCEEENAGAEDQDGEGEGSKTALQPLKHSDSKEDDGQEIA

| Binder | binding in a display sort |
| --- | --- |
| design_486_d4f32670-1303-4d79-8413-1b14cb3eff50_973_dldesign_0_cycle1_af2pred (protein) DPAERAAEFRRRAEEVAAIYLAAAQANPAMAPVMAANVLATMRAWAAVWADNPAVAAAALEVGREAAARIA | not found |
| design_486_d4f32670-1303-4d79-8413-1b14cb3eff50_969_dldesign_0_cycle1_af2pred (protein) AQAERDAAARKIAAAHLNHAAKVAEALAKEAKDPKVKKKLKEAAKKAKELAKEAAKGNAAEAGEKAVEAAKLLAEARRLYEEDK | not found |
| design_391_ca6baf5d-2451-47ba-bffc-fc886679966a_2389_dldesign_0_cycle1_af2pred (protein) GKEEEAKEAVERARELAKKMIEEAEKAAKEDLGKAIEVLKKGNEELLELAEEAEELDPEAGEEIRELATQAISEAVKKMVAIQLAK | not found |
| design_486_d4f32670-1303-4d79-8413-1b14cb3eff50_4_dldesign_0_cycle1_af2pred (protein) REEKVEEARRLAQRALNAASKAVVGITSGSLSPEEIQALIDEATEALERAKELAPYATPAVREAIELAEALLQQAKEL | not found |
| design_486_d4f32670-1303-4d79-8413-1b14cb3eff50_845_dldesign_0_cycle1_af2pred (protein) SAAEQQLQQAKGYITLANAIARDPNPTPEQLQLAKEAAQQAIKLAEQVEKAVGEKGKEVKKQAEEALAKVQALL | not found |
| design_486_d4f32670-1303-4d79-8413-1b14cb3eff50_1137_dldesign_0_cycle1_af2pred (protein) MEEAEEVMRRTFELAREARELRAEAERLAKLAEESGEAAPEAAAARAKAEEKVAEARRLGEEYPGAAALAEGTLAG | not found |
| design_486_d4f32670-1303-4d79-8413-1b14cb3eff50_66_dldesign_0_cycle1_af2pred (protein) AEAEAAAEAAAAAARAAAAAGDFATAVAITTTFAAANPALAWRVANAALAAFSQAARDPATAAAANAAMAAVVDTLRALSS | not found |
| design_486_d4f32670-1303-4d79-8413-1b14cb3eff50_897_dldesign_0_cycle1_af2pred (protein) NPQGEAAVRYAEIAARARRLAEEARAAGREELAAEFQRIAEAARAALRRAVAANVAGEDRSEELVAEAERLERELEELERRFR | not found |
| design_486_d4f32670-1303-4d79-8413-1b14cb3eff50_135_dldesign_0_cycle1_af2pred (protein) EREEEVERRREEVVRAAELVAAIARAVGDEETARLAEEAKRLAEEGGEEGVERARELVREAMVRIAKRLAEKS | not found |
| design_486_d4f32670-1303-4d79-8413-1b14cb3eff50_103_dldesign_0_cycle1_af2pred (protein) AEAEEFAEKAKEKAKEAVKVYAKDPEAGAAKLNALQAEAARKAIADPRYNPALAAVVEEALKANEVAKAA | not found |
| design_391_ca6baf5d-2451-47ba-bffc-fc886679966a_1909_dldesign_0_cycle1_af2pred (protein) VGLAKAAELAVESAKQAVEQAEALAKAGKDPKQALALTDQAKLAADTAKAIAKQVEKEDPEKGKKLKEEAEKVKKKAEEVEKKIK | not found |
| design_391_ca6baf5d-2451-47ba-bffc-fc886679966a_2255_dldesign_0_cycle1_af2pred (protein) DPLLAAARAVAAAALAAVRDGAARGAEAAEQALTFALNLLAAQARRAERELAGDPALRARVLAILDAARAEVRALGEALIAAAR | not found |
| design_486_d4f32670-1303-4d79-8413-1b14cb3eff50_194_dldesign_0_cycle1_af2pred (protein) GVEEAYDVAKALAEQAIKANAADPEAKKKAEEALKKAEEAYKNAPKIDPAEAAYKIMKEAAKAAKQYLAAVAK | not found |
| design_486_d4f32670-1303-4d79-8413-1b14cb3eff50_788_dldesign_0_cycle1_af2pred (protein) MREEAERVRRRAEEVEELAAKASPAVAAQVRARARAARTFAEAALRSPDPELAAQAVAAAEANVEAAEQLLAADA | not found |
| design_486_d4f32670-1303-4d79-8413-1b14cb3eff50_440_dldesign_0_cycle1_af2pred (protein) AGKEIAKKMGKAVAERLAKQAPSVAEEAKKAAEAIEKGDYEEAKKEAEKALEIGKKNPKEYKVVKAGVETLKVLADAIAAS | not found |
| design_391_ca6baf5d-2451-47ba-bffc-fc886679966a_1932_dldesign_0_cycle1_af2pred (protein) AQANAELTLRTLEAAGRAALALARASDAETAARILDAFRKTSAVLIESGAAAGPEAAKKVKELADKYLAELEAIVAAKAAEAA | not found |
| design_391_ca6baf5d-2451-47ba-bffc-fc886679966a_2338_dldesign_0_cycle1_af2pred (protein) AEAAKQAALNTAGILAATVGAEAAAAAGLEAITVYGASIGDVLKATTTIASATSPQARANATRAVALISRALIAS | not found |
| design_486_d4f32670-1303-4d79-8413-1b14cb3eff50_30_dldesign_0_cycle1_af2pred (protein) AAAARAKAGVYTGEGFEKVREGERLRREGDPRAVEEYEEAAKLFEKAAEYYAQVNPGAAAGVAAMAKQVRERAEEYREEL | not found |
| design_391_ca6baf5d-2451-47ba-bffc-fc886679966a_2408_dldesign_0_cycle1_af2pred (protein) SAAAVAAALAAAEASVKTAERFAEEAEKAVDDPERATRLGESARQNIEVALALADDAAATDPAAAPKAAEIKKRAEEVRKRIEEVLKK | not found |

| Binder | binding in a display sort |
| --- | --- |
| design_391_ca6baf5d-2451-47ba-bffc-fc886679966a_1789_dldesign_0_cycle1_af2pred (protein) DALAQAIAQIKEMGDIALALAQDALANPAIAAGAIRAAQSLVKHMLALGKAAGPEAAAVAEKEAAKVNAAIAQAKAA | not found |
| design_486_d4f32670-1303-4d79-8413-1b14cb3eff50_1043_dldesign_0_cycle1_af2pred (protein) AAEKEAEAARLERLMQAYVAAAMAGAARVTGNEATAAAQLAKARALDPEVAGELEAAVLADPQAALAEALERARAAEERLRALREE | binds (active) |
| design_486_d4f32670-1303-4d79-8413-1b14cb3eff50_300_dldesign_0_cycle1_af2pred (protein) SELDEELLERAKRLLETAKAAGAAGDKETVQQALGEAVELAAEAQRHRDVVSEETWQAIQQALNTAAQHAIAL | not found |
| design_486_d4f32670-1303-4d79-8413-1b14cb3eff50_34_dldesign_0_cycle1_af2pred (protein) AAEKAIKVLEEAKKEAAKDPGDGKAAIEAIEKAIEAVKANPNNAGIGQAMVILAEAAAKASPKTRAVLSKAIAELSQVAI | not found |
| design_486_d4f32670-1303-4d79-8413-1b14cb3eff50_394_dldesign_0_cycle1_af2pred (protein) AEANVALGKRMLEAGKKLAEETKELAKKAKKGEDKEGAKEAAKVALAFAETLELVAEGVPEIAEELKKAAKELKEAAEKALKAAKAA | not found |
| design_486_d4f32670-1303-4d79-8413-1b14cb3eff50_565_dldesign_0_cycle1_af2pred (protein) MTEEELIQRTADANVRQVRRVAVEEGLEAGRRQLELNVKSLESVGATEIAAEMERRAEAALAEAAAELARRAAE | not found |
| design_486_d4f32670-1303-4d79-8413-1b14cb3eff50_402_dldesign_0_cycle1_af2pred (protein) ADEEKVKQAKKLAEEALRLAKEDPEKAKKKLEEAAKLAAASPAALEILLSVAGELYRINPEVGKAARQAFATAATAIV | not found |
| design_391_ca6baf5d-2451-47ba-bffc-fc886679966a_2026_dldesign_0_cycle1_af2pred (protein) AAKEALEKAKEKAEEIKAIADDVAKKAAAGTITPEEVAAALAKAIELAKEASEYLKEVPEAEAEEIAREVNAAMAKLNKAAVKALA | not found |
| design_391_ca6baf5d-2451-47ba-bffc-fc886679966a_1764_dldesign_0_cycle1_af2pred (protein) DPLEEALKEFEEALKLARELAEAVAALNPEEGERAREAIKEAEKRAKEALKLSPEEAAKAIREIRNELMRRVMREGARALAAA | not found |
| design_486_d4f32670-1303-4d79-8413-1b14cb3eff50_521_dldesign_0_cycle1_af2pred (protein) DAAALAARTARAIRDQAVRTVAAEEGPEAAEIARAAGEAVLAGDFEEGRRLAERVGRARAFVLSNVESIALLVEG | not found |
| design_391_ca6baf5d-2451-47ba-bffc-fc886679966a_2108_dldesign_0_cycle1_af2pred (protein) TAAAALAAAKAALATAKAAGLPARYLEMAEAALAVATSAAASGDPAHQKAALAFSSAVLAAIEAEAAKRA | not found |
| design_391_ca6baf5d-2451-47ba-bffc-fc886679966a_2271_dldesign_0_cycle1_af2pred (protein) AAAEKEKEAEAKELFEKARKLAAEAAKLAVKAVGLSEEAYQLANEALQYAIEALEIVSAGEDLEKAKELLEKAQEKLKKATELVKKL | not found |
| design_391_ca6baf5d-2451-47ba-bffc-fc886679966a_2349_dldesign_0_cycle1_af2pred (protein) NQAKLAEVFARAQEVIKRREEVRKRAEELSEEKREKVLKLLEESTKYLQEAFRAIAKGDAENAKKYVDKAEKLVEEAEKA | not found |
| design_486_d4f32670-1303-4d79-8413-1b14cb3eff50_1067_dldesign_0_cycle1_af2pred (protein) ANAAQIKAAAQAAYKSAKEIAEEALELAKEGKKEEAEKKLKGAEKLGEIAAALAAQYGAAGDPAEGAALAKDIKEYLKEAKKELEKL | not found |
| design_486_d4f32670-1303-4d79-8413-1b14cb3eff50_760_dldesign_0_cycle1_af2pred (protein) EAEEAARRARELAERARAARDAGLADPAKANEALGVALDAMRELAEIAERYPEVAEVAREAARVAAEAATALAKQAAAYYAAQRA | not found |
| design_486_d4f32670-1303-4d79-8413-1b14cb3eff50_798_dldesign_0_cycle1_af2pred (protein) GVQALAAATLEAMELAKKIGANEAVRNLGAALAVAGTRHPELAPEFTKRVEELLKLAKEAAKGDKEEAAKLVAEEARKLRDAALAA | not found |
| design_486_d4f32670-1303-4d79-8413-1b14cb3eff50_819_dldesign_0_cycle1_af2pred (protein) SLEELRRKAVRKAQEAMATASKVAIAAKAAGDAATAAKANELLVKAQEALKEAVEGKNVEEALRRAEELLEEAKKLAKE | not found |
| design_486_d4f32670-1303-4d79-8413-1b14cb3eff50_721_dldesign_0_cycle1_af2pred (protein) MNLYESTLLVAEGAIQTAQQAAELATDPAIKAQAKELKERAQEIRDRVKARGTATNEEGQEAVRLLNQASKLLAQAK | not found |
| design_486_d4f32670-1303-4d79-8413-1b14cb3eff50_567_dldesign_0_cycle1_af2pred (protein) DTVVANALAAQLVLEAIGLAAAGNIEEALKKLREAAKVASPESAAVLEAAARTIAEEGLPPEEAVAVFNAALAVVQKNAIAAA | not found |
